Measured values as given in article PMC7862700, “An all-to-all approach to the identification of sequence-specific readers for epigenetic DNA modifications on cytosine”.

Columns and labels:
Test in all cases: DAPPL (digital affinity profiling via proximity ligation, sequencing); 10 mM Tris-HCl pH 7.5, 50 mM NaCl, 1 mM DTT, 4% glycerol, room temperature, 30 min; GST-TFs on glutathione beads, 16-mer random dsDNA library, 0.1% formaldehyde crosslink after washing; high values mean tight binding
Details in all cases: protein: recombinant; tags: N-terminal GST; dsDNA, one strand shown
[1] = target: T1, FLI1 (Homo sapiens, UniProt Q01543 1-452)
T1 sequence: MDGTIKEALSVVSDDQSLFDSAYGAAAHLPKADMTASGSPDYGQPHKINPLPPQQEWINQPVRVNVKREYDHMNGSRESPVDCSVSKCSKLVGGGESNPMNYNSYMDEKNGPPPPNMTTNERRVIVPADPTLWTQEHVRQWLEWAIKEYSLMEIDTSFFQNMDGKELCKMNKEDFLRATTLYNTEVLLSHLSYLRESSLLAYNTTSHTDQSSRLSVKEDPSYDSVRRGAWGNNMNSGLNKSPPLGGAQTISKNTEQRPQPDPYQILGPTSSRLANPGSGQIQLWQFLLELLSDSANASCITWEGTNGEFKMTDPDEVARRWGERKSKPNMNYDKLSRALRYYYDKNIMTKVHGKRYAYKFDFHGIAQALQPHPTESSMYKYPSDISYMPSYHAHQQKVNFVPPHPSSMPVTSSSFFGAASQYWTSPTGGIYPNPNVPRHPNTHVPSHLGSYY
In short: (§1)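 Each value of binding signal is a hexamer's read frequency for a factor divided by the same hexamer's frequency in the tag-only sample. Barcoded, bead-captured GST fusions of human transcription factors made in yeast were pooled with that sample and incubated with 200 nmole of a random double-stranded 16-mer DNA library in Tris/NaCl/DTT/glycerol buffer at room temperature for 30 min. Washing, 0.1% formaldehyde crosslinking, proximity ligation, PCR and Illumina NextSeq500 sequencing followed.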

[2] = target: T2, ELK1 (Homo sapiens, UniProt P19419 1-428)
T2 sequence: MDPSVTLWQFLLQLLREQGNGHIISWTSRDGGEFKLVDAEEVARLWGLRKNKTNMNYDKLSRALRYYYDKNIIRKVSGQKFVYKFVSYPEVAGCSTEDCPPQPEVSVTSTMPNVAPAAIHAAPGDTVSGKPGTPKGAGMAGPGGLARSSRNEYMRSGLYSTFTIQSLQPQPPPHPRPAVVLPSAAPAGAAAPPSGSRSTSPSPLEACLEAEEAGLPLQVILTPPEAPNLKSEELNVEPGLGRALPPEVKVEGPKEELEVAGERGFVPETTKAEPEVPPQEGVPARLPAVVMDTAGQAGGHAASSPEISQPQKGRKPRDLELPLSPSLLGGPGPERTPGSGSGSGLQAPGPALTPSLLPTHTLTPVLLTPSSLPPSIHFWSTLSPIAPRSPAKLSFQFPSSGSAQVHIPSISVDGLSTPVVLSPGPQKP
In short: as §1

[3] = target: T3, GABPA (Homo sapiens, UniProt Q06546 1-454)
T3 sequence: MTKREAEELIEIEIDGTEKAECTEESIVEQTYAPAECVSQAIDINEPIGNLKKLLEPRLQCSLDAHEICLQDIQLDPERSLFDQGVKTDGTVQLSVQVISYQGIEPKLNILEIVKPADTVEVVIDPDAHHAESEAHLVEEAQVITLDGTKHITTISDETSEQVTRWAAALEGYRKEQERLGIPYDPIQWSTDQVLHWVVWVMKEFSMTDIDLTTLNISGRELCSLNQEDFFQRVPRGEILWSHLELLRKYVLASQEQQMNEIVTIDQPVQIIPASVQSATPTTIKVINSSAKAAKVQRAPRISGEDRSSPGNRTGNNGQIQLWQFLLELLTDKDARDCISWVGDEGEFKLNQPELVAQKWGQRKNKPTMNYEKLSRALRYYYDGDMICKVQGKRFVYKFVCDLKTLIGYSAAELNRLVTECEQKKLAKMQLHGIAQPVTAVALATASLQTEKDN
In short: as §1

[4] = target: T4, ERG (Homo sapiens, UniProt P11308 1-479)
T4 sequence: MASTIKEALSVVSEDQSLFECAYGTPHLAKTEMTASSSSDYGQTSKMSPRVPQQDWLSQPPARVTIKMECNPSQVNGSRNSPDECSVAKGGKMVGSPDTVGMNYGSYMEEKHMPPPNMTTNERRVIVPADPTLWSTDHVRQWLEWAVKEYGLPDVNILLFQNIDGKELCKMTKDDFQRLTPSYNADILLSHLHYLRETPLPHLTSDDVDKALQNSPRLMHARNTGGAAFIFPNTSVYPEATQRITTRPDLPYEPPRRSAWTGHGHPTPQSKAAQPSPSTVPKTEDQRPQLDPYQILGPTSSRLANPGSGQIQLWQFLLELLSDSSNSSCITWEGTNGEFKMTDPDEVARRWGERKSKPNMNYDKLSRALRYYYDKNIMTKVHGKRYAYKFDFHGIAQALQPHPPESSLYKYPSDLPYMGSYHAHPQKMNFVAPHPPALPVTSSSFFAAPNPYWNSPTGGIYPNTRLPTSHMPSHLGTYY
In short: as §1

[5] = target: ELF1 (Homo sapiens, UniProt P32519 1-619)
Chain of ELF1 (P32519 whole entry): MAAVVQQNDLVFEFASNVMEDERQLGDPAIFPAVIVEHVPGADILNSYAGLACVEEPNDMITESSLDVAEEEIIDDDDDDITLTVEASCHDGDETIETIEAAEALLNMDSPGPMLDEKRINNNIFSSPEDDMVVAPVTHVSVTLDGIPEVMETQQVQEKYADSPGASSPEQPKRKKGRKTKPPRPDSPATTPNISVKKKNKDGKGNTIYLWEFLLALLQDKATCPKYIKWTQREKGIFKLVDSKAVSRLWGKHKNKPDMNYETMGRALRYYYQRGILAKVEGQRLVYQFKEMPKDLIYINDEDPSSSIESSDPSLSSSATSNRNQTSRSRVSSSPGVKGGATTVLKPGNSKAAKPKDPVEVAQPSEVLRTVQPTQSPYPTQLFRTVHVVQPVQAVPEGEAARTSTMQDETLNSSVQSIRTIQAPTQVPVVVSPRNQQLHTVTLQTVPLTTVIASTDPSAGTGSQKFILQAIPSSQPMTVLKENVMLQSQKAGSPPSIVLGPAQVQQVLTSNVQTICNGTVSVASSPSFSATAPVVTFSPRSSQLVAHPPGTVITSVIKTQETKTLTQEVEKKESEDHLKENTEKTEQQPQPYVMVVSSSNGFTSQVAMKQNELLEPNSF
In short: as §1

[6] = target: T5, EHF (Homo sapiens, UniProt Q9NZC4 1-300)
T5 sequence: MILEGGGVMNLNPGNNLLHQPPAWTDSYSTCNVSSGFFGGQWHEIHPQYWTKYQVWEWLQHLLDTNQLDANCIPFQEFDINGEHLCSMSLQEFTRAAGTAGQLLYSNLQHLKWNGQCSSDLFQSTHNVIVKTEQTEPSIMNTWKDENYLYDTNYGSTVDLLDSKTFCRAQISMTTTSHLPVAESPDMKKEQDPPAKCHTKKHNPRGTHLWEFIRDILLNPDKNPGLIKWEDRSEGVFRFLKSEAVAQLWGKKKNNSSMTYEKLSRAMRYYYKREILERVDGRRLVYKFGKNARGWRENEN
In short: as §1

[7] = target: SPI1 (Homo sapiens, UniProt P17947 1-270)
In short: as §1

[8] = target: SPIB (Homo sapiens, UniProt Q01892 1-262)
Chain of SPIB (Q01892 whole entry): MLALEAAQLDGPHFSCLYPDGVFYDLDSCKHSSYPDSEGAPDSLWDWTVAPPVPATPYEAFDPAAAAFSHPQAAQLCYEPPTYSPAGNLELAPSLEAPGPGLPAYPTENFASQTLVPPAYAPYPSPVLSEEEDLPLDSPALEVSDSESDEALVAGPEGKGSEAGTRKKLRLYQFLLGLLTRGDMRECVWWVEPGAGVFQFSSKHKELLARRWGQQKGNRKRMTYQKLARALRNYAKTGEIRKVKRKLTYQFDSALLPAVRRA
In short: as §1

[9] = target: SPI1 (Homo sapiens, UniProt P17947 1-270); remark: listed apart in the source
In short: as §1

[10] = target: T6, ELK3 (Homo sapiens, UniProt P41970 1-407)
T6 sequence: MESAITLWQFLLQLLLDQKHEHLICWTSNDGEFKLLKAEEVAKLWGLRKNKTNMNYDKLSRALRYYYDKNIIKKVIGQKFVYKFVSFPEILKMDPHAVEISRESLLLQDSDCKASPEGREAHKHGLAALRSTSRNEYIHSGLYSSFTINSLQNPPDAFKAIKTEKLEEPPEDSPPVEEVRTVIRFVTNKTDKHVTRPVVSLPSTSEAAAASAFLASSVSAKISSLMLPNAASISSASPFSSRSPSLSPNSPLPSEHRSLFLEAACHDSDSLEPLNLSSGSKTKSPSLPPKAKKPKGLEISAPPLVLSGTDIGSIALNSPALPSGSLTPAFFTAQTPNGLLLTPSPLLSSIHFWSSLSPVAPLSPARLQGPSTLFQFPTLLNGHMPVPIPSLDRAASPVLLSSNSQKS
In short: as §1

CCGCGT
binding signal [1]: 1.29 fold enrichment (6-mer frequency, TF over GST control)
binding signal [2]: 1.11 fold enrichment (6-mer frequency, TF over GST control)
binding signal [3]: 1.06 fold enrichment (6-mer frequency, TF over GST control)
binding signal [4]: 1.13 fold enrichment (6-mer frequency, TF over GST control)
binding signal [5]: 1.1 fold enrichment (6-mer frequency, TF over GST control)
binding signal [6]: 1.18 fold enrichment (6-mer frequency, TF over GST control)
binding signal [7]: 1.12 fold enrichment (6-mer frequency, TF over GST control)
binding signal [8]: 1.16 fold enrichment (6-mer frequency, TF over GST control)

TCACTA
binding signal [1]: 1.21 fold enrichment (6-mer frequency, TF over GST control)
binding signal [2]: 1.22 fold enrichment (6-mer frequency, TF over GST control)
binding signal [3]: 1.17 fold enrichment (6-mer frequency, TF over GST control)
binding signal [4]: 1.17 fold enrichment (6-mer frequency, TF over GST control)
binding signal [5]: 1.21 fold enrichment (6-mer frequency, TF over GST control)
binding signal [6]: 1.17 fold enrichment (6-mer frequency, TF over GST control)
binding signal [7]: 1.23 fold enrichment (6-mer frequency, TF over GST control)
binding signal [8]: 1.25 fold enrichment (6-mer frequency, TF over GST control)

GTGCTC
binding signal [1]: 1.26 fold enrichment (6-mer frequency, TF over GST control)
binding signal [2]: 1.18 fold enrichment (6-mer frequency, TF over GST control)
binding signal [3]: 1.25 fold enrichment (6-mer frequency, TF over GST control)
binding signal [4]: 1.2 fold enrichment (6-mer frequency, TF over GST control)
binding signal [5]: 1.19 fold enrichment (6-mer frequency, TF over GST control)
binding signal [6]: 1.22 fold enrichment (6-mer frequency, TF over GST control)
binding signal [7]: 1.36 fold enrichment (6-mer frequency, TF over GST control)
binding signal [8]: 1.3 fold enrichment (6-mer frequency, TF over GST control)

CAACGC
binding signal [1]: 1.04 fold enrichment (6-mer frequency, TF over GST control)
binding signal [2]: 1.11 fold enrichment (6-mer frequency, TF over GST control)
binding signal [3]: 1.12 fold enrichment (6-mer frequency, TF over GST control)
binding signal [4]: 1.04 fold enrichment (6-mer frequency, TF over GST control)
binding signal [5]: 1.11 fold enrichment (6-mer frequency, TF over GST control)
binding signal [6]: 1.01 fold enrichment (6-mer frequency, TF over GST control)
binding signal [7]: 1.1 fold enrichment (6-mer frequency, TF over GST control)

AATAGA
binding signal [1]: 1.06 fold enrichment (6-mer frequency, TF over GST control)
binding signal [2]: 1.09 fold enrichment (6-mer frequency, TF over GST control)
binding signal [3]: 1.11 fold enrichment (6-mer frequency, TF over GST control)
binding signal [4]: 1.12 fold enrichment (6-mer frequency, TF over GST control)
binding signal [5]: 1.09 fold enrichment (6-mer frequency, TF over GST control)
binding signal [6]: 1.08 fold enrichment (6-mer frequency, TF over GST control)
binding signal [7]: 1.08 fold enrichment (6-mer frequency, TF over GST control)
binding signal [8]: 1.05 fold enrichment (6-mer frequency, TF over GST control)

GAAAAG
binding signal [1]: 1.05 fold enrichment (6-mer frequency, TF over GST control)
binding signal [2]: 1.01 fold enrichment (6-mer frequency, TF over GST control)
binding signal [3]: 1.07 fold enrichment (6-mer frequency, TF over GST control)
binding signal [4]: 1.06 fold enrichment (6-mer frequency, TF over GST control)
binding signal [5]: 1.04 fold enrichment (6-mer frequency, TF over GST control)
binding signal [6]: 1.11 fold enrichment (6-mer frequency, TF over GST control)
binding signal [7]: 1.3 fold enrichment (6-mer frequency, TF over GST control)
binding signal [8]: 1.14 fold enrichment (6-mer frequency, TF over GST control)

CCCCGA
binding signal [1]: 1.23 fold enrichment (6-mer frequency, TF over GST control)
binding signal [2]: 1.2 fold enrichment (6-mer frequency, TF over GST control)
binding signal [3]: 1.21 fold enrichment (6-mer frequency, TF over GST control)
binding signal [4]: 1.16 fold enrichment (6-mer frequency, TF over GST control)
binding signal [5]: 1.16 fold enrichment (6-mer frequency, TF over GST control)
binding signal [6]: 1.14 fold enrichment (6-mer frequency, TF over GST control)
binding signal [7]: 1.15 fold enrichment (6-mer frequency, TF over GST control)
binding signal [8]: 1.23 fold enrichment (6-mer frequency, TF over GST control)

GGAAGT
binding signal [1]: 2.88 fold enrichment (6-mer frequency, TF over GST control)
binding signal [2]: 3.29 fold enrichment (6-mer frequency, TF over GST control)
binding signal [3]: 2.57 fold enrichment (6-mer frequency, TF over GST control)
binding signal [4]: 3.6 fold enrichment (6-mer frequency, TF over GST control)
binding signal [5]: 2.87 fold enrichment (6-mer frequency, TF over GST control)
binding signal [6]: 3.23 fold enrichment (6-mer frequency, TF over GST control)
binding signal [9]: 4.86 fold enrichment (6-mer frequency, TF over GST control)
binding signal [8]: 3.19 fold enrichment (6-mer frequency, TF over GST control)
binding signal [10]: 3.36 fold enrichment (6-mer frequency, TF over GST control)
